Assay outcomes from PubChem BioAssay.
HT1080 IDH1KD tx = HT-1080 IDH1 knockdown cell toxicity (counter line); HT-1080 IDH1 knockdown viability, ATP luminescence, 48 h; Potency, µM (top dose mostly 46.1 µM), usual class: cytotoxic; 360,000 compounds, 2% hits
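Cytotoxicity counter-line: IDH1KD HT-1080, 48 h, CellTiter-Glo. Curves classed by r2, magnitude and activity.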
IL-1B inflam inh = inflammasome signaling inhibition, IL-1 beta readout; THP-1 LPS/ATP IL-1B secretion, AlphaLISA, 16 h; active compounds read low; activity change, % at 57.5 µM; 360,000 compounds, 4.7% hits; in the data active means activity change below about -50%; inconclusive means mostly about -30% to -49%
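THP-1 cells pretreated 1 hr with compounds (up to 57.5 uM final), then stimulated with LPS (250 ng/mL final) plus ATP (1.25 mM final); secreted IL-1B measured by AlphaLISA after 16 hr, decreased signal indicating inhibition.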
TDP1 cell CPT = DT40-hTDP1 cell growth loss with CPT; AID 686979; chicken DT40 Tdp1-/-;hTDP1 cells + 20 nM CPT, ATP luminescence, 48 h; Potency, µM (doses to about 46.2 µM), usual class: inhibitors; 420,000 compounds, 12% hits; further: nearly all actives have a fitted effect of over 55% in size
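Chicken DT40 Tdp1-/- cells complemented with human TDP1, 400 cells/well, exposed to compounds plus 20 nM camptothecin for at least 48 h at 37 C; viability read as ATP content by CellTiter-Glo luminescence.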
HT1080NT lethal = kills 2HG-producing HT-1080-NT fibrosarcoma cells | HT-1080-NT fibrosarcoma viability, CellTiter-Glo ATP luminescence, 48 h | Potency, µM (highest dose often 46.1 µM), hits mostly cytotoxic | 360,000 compounds, 1.6% hits | AID 686970;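 further: NT is the 2HG producing partner of a matched IDH1 knockdown line; nearly all actives have a fitted effect of over 55% in size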
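Viability of the 2HG-overproducing fibrosarcoma line after 48 hours of compound exposure at 37 degrees C was determined by luminescence with CellTiter-Glo, and concentration-effect curves were then fitted and categorized.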
TDP1 cell noCPT = qHTS for Inhibitors of human tyrosyl-DNA phosphodiesterase 1 (TDP1): qHTS in cells in absence of CPT; AID 686978, 2013; Potency, µM (top dose mostly 46.2 µM), actives largely listed as inhibitors; 420,000 compounds, 15% hits; DT40 Tdp1-/- hTDP1 cells, no CPT, ATP luminescence, 48 h; further: nearly all actives have a fitted effect of over 55% in size
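A cellular qHTS used chicken DT40 cells lacking endogenous Tdp1 but carrying stably transfected human TDP1. Compounds were applied without camptothecin, and cell growth kinetics were judged by ATP-dependent luminescence after ≥48 hr.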
Hits are given with their value; i = inactive; ? = inconclusive; nt = no result given; [ ] = remark or other dose. Compounds with a hit are over-represented: about 19% of the library has one in this group of screens. Unless noted, the call rests on the fitted dose curve; in most records, active means well fitted curve in the direction sought with a large enough effect; inconclusive means small, poorly fitted or top-dose-only effect, or another doubt; inactive means no such curve, though single readings can be large; an effect the other way counts as inactive or inconclusive.

SMILES	HT1080 IDH1KD tx	IL-1B inflam inh	TDP1 cell CPT	HT1080NT lethal	TDP1 cell noCPT
Cc1ccc(S(=O)(=O)N2CCCCC2)cc1C(=O)N(CCc1ccccc1)Cc1ccccc1	i	i	8.2µM	i	10.3µM
C=CCN=C1SC(C)(C)C(=O)N1S(=O)(=O)c1ccc(C)cc1	i	i	?	i	?
CCOc1ccccc1CNC(=O)Cn1nc(C)c2c(C)n(-c3ccc(C)cc3)nc2c1=O	i	i	?	i	?
COCC(C)n1c(C)cc(C(=O)COc2ccc(S(=O)(=O)N3CCOCC3)cc2Cl)c1C (configuration not stated)	i	i	21µM	i	?
COc1ccccc1NC(=O)CN1C(=O)c2cccc3cccc1c23	nt	nt	?	nt	18µM
Cc1cccc(C)c1Cn1c(C)c(C(=O)NCc2ccc([N+](=O)[O-])cc2)sc1=O	?	i	?	?	23.1µM
CCCC(=O)N(CCN1CCOCC1)c1nc2cc(C)c(C)cc2s1	i	i	i	i	i
CCOC(=O)C1CCN(C(=O)Nc2ccccc2Cl)CC1	i	i	i	i	i
Cc1cccc(NCc2cc(Cl)ccc2O)n1	i[9.24 µM]	-78.6	i	?	i
Cc1ccc(S(=O)(=O)N(C)C)cc1NC(=O)c1cncc(Br)c1	?	i	13µM	?	12µM
O=C(CCc1ccc(S(=O)(=O)N2CCOCC2)cc1)Nc1c(F)cccc1F	i	i	i	i	i
CC(=O)Nc1ccc2nc(-c3ccncc3)[nH]c2c1	i	i	i	i	i
CCO[C@H]1OC(C(=O)N2CCN(C)CC2)=C[C@@H](c2ccc(C(F)(F)F)cc2)[C@@H]1CCCO	i	i	i	i	i
COc1cc(/C=C2/SC(=O)N(CC(=O)N3CCCC3)C2=O)ccc1Oc1ccc([N+](=O)[O-])cn1	i	-63.3	?	i	20.6µM
Cc1nc(N2CCN(c3ccccn3)CC2)c2c(C)c(C(=O)N3CCN(c4ccc(F)cc4)CC3)sc2n1	i	-62	?	i	?
CCc1ccc(S(=O)(=O)Nc2c(NC3CCCCC3)c3ccccc3oc2=O)cc1	i	-63	?	i	?
CCCN1CCc2c(sc(NC(=S)NC(=O)c3ccccc3)c2C#N)C1	i	i	20.6µM	i	?
O=C(CSc1ccc2nc(-c3ccccc3)cn2n1)Nc1ccccc1	nt	nt	?	nt	26µM
COc1cc(C)c(Br)cc1S(=O)(=O)NCc1ccccc1	i	i	i	i	i
COc1cccc(C(C)(O)c2nc(-c3cccc(NC(C)=O)c3)cs2)c1 (configuration not stated)	i	i	?	i	?
COc1cc(OC)c(NC2=C(c3ccc(C(F)(F)F)cc3)C(=O)c3ccccc32)cc1Cl	nt	nt	?	nt	23µM
CCS/C(N)=N/N=C/c1cc(C)ccc1O	?	-55	0.58µM	i	0.82µM
Cc1ccc(/C=N/NC(=O)CSc2nnc(-c3ccc(Cl)cc3)n2-c2ccc(Cl)cc2)o1	?	i	23µM	18µM	?
CC(C)c1nnc(NC(=O)CS(=O)(=O)Cc2ccccc2)s1	i	i	i	i	i
O=C(C[C@H]1C[C@@H]2c3cc(NC(=O)c4ccc5c(c4)OCO5)ccc3O[C@@H]2[C@H](CO)O1)NCc1cc(F)ccc1F	i	i	?	i	26µM
SMILES	HT1080 IDH1KD tx	IL-1B inflam inh	TDP1 cell CPT	HT1080NT lethal	TDP1 cell noCPT
COc1ccc(-c2cc(C(=O)N/N=C/c3cc(OC)c(OC)cc3OC)c3ccccc3n2)cc1	i	i	10µM	i	9.2µM
CCOc1ccccc1N1CC(C(=O)NCCC2=CCCCC2)CC1=O (configuration not stated)	i	i	?	i	i
CCc1cnc2c(c1SCC(=O)NCc1ccccc1)c(=O)n(C)c(=O)n2C	nt	nt	12µM	nt	?
Nc1[nH]c(C(=O)c2ccccc2)c(-c2ccc(Cl)cc2)c1C(=O)NCc1ccccc1	i	i	i	i	i
CCOC(=O)c1c(-c2ccccc2)csc1NC(=O)c1cc(-c2ccc(F)cc2)on1	nt	nt	i	nt	i
CN(Cc1cccc(-n2cccn2)c1)Cc1cn(C)nc1-c1ccccc1F	i	i	?	i	?
Cc1ccc(S(=O)(=O)Nc2ccc(C(=O)N3CCCC3)cc2)cc1	i	i	i	i	i
